A selection: hits, their analogues and other compounds. The true share with any hit is near 3.4%.
FBW7 act – human FBW7 E3 ligase activation, primary screen. Q969H0. AlphaScreen FBW7–phospho-cyclin E peptide binding, activator screen. normalized activity (activation), % at 26.1 µM. 650,000 tested, 0.13% active; in the data active = normalized activity above about 1.9%;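 also: purified mutant Fbw7 with reduced substrate affinity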
GPR151 ag – activates the human receptor GPR151 | Q8TDV0 | PathHunter beta-arrestin GPR151 cells, luminescence | activation, % at 11.2 µM | 650,000 tested, 1% active; in the data active = activation above about 4.9%;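 also: 0% = median of compound wells and 100% = cells with positive control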
MITF inh – blocks human microphthalmia-associated transcription factor; O75030; AlphaScreen MITF homodimerization, bead proximity signal; inhibition, % at 2.6 µM; 650,000 tested, 0.91% active; AID 1259374; in the data active = inhibition above about 50%;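 also: 0% = vehicle wells with protein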
Target sequence (O75030 whole entry, looked up): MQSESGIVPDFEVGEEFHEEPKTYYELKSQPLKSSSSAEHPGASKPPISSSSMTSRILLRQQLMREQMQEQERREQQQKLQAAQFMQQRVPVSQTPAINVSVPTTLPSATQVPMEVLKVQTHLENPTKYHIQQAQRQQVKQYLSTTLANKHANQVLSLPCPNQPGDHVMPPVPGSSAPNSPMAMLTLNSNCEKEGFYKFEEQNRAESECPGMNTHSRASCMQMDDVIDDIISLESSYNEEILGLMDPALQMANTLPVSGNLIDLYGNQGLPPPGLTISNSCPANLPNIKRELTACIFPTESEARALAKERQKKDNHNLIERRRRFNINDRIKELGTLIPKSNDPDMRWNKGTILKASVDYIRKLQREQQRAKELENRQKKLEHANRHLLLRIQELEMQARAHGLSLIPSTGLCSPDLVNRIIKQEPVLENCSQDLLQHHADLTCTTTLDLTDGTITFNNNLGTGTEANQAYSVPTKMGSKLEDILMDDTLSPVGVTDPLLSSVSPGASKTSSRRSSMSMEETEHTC
TEAD-YAP inh – TEAD-YAP interaction inhibition; inhibition, % at 9.12 µM; HEK-TIYL cells, TEAD-Gal4/YAP UAS-luciferase luminescence; 640,000 tested, 1.4% active; in the data active = inhibition above about 32%;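 also: 0% = median of test compound wells and 100% = reference inhibitor wells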
GPR151 confirm – human GPR151 activation, confirmation screen. shares compounds with GPR151 ag. GPR151 PathHunter beta-arrestin cells, luminescence, 90 min; % of EA-reagent control over plate median. activation, % at 11.2 µM. 6,700 tested, under 10 active. AID 1508609;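 active = mean percent activation across replicates above the confirmation screen cutoff of 4.91%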
GPR119 counter – GPR119 activation, counter-screen for GPR151 activators; AID 1508611; GPR119 PathHunter beta-arrestin cells, luminescence, 90 min; 0 = compound-well median, 100 = enzyme-acceptor control; shares compounds with GPR151 ag; 6,700 tested, 0.3% active; activation, % at 11.2 µM;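 active = mean percent activation in the counterscreen above 29.09%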;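 also: counterscreen on off-target GPR119 to flag nonselective hits from the GPR151 activator screen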
* marks the source's active call; other numbers are inactive results.

For Cc1csc(S(=O)(=O)N2CCC(CO)(Cc3ccccc3Cl)CC2)c1 the results were FBW7 act 0, GPR151 ag 27*, MITF inh -3, TEAD-YAP inh -10, GPR151 confirm -1 and GPR119 counter -7.
COc1ccc2c(CNCc3ccc(F)cc3)c(C(=O)O)n(Cc3ccc(C)cc3)c2c1 was read as FBW7 act 0, GPR151 ag 7.8*, MITF inh 1, TEAD-YAP inh 6, GPR151 confirm 0 and GPR119 counter 2.
For CCN(CC)C(=O)C1CCCN(c2nc(NCCc3ccc(OC)cc3)c3ncn(Cc4ccc(C(F)(F)F)cc4)c3n2)C1 (stereo unspecified) the results were FBW7 act 0, GPR151 ag 6.8*, MITF inh -4, TEAD-YAP inh -9, GPR151 confirm 0 and GPR119 counter 1.
Cc1cc(-c2ccccc2)n(-c2cc(Nc3ccccc3)ncn2)n1 was read as FBW7 act 0, GPR151 ag 5.1*, MITF inh 5, TEAD-YAP inh 0, GPR151 confirm 1 and GPR119 counter 6.
CCCC(=O)N(c1ccc2oc(C)c(C(=O)OC)c2c1)S(=O)(=O)c1ccc2ccccc2c1 was read as FBW7 act 0, GPR151 ag 5.2*, MITF inh 7, TEAD-YAP inh -37, GPR151 confirm -1 and GPR119 counter -8.
`CCC(=O)N(Cc1ccco1)Cc1cc2cc(CC)ccc2n2nnnc12` gave FBW7 act 0, GPR151 ag 1, MITF inh -10 and TEAD-YAP inh -2.
C/C(CC(=O)Nc1ccccc1Cl)=N\NC(=O)c1ccncc1 was read as FBW7 act 0, GPR151 ag 9.1*, MITF inh -2, TEAD-YAP inh 9, GPR151 confirm -1 and GPR119 counter -10.
CC(=O)Nc1ccc(C(=O)Nc2ccc(CC(=O)O)cc2)cc1 was read as FBW7 act 0, GPR151 ag 0, MITF inh 3 and TEAD-YAP inh 2.
CCOC(=O)c1c(Cl)nc(Cl)c(Cl)c1Nc1cccc(C)c1 was read as FBW7 act 0, GPR151 ag 1, MITF inh -4 and TEAD-YAP inh 25.
`O=S(=O)(c1cccc(-c2nnc(SCCOc3ccccc3)o2)c1)N1CCOCC1` gave FBW7 act 0, GPR151 ag 6.5*, MITF inh 10, TEAD-YAP inh 1, GPR151 confirm 0 and GPR119 counter 9.
`O=C(Nc1nnc(N2CCCC2)s1)Nc1ccccc1Br` gave FBW7 act 0, GPR151 ag 5.5*, MITF inh 0, TEAD-YAP inh -23, GPR151 confirm 0 and GPR119 counter -4.
COc1ccc(-c2cnc3c(Nc4cc(OC)c(OC)c(OC)c4)nccn23)cc1 was read as FBW7 act 0, GPR151 ag 1, MITF inh -3 and TEAD-YAP inh -8.
COC(=O)C(CO)NC(=O)c1ccccc1 (stereo unspecified) was read as FBW7 act 0, GPR151 ag 0, MITF inh -16 and TEAD-YAP inh 8.
`O=C(O)CCN(CCC(=O)O)c1nnc(-c2ccccc2)s1` gave FBW7 act 0, GPR151 ag -1, MITF inh 5 and TEAD-YAP inh 8.
`COc1cc(=O)n2c(c1C(=O)N(C)Cc1nonc1C)CCN(Cc1ccsc1)CC2` gave FBW7 act 0, GPR151 ag 1, MITF inh 11 and TEAD-YAP inh 1.
Screening c1cncc(CNc2nc(NCCN3CCOCC3)c3ncn(C4CCCCC4)c3n2)c1 returned FBW7 act 0, GPR151 ag 1, MITF inh 11 and TEAD-YAP inh 9.
CC(=O)Nc1ccc(NC(=O)c2cccc(-c3ccc(C(N)=O)cc3)n2)cc1 was read as FBW7 act 0, GPR151 ag 13*, MITF inh 5, TEAD-YAP inh 5, GPR151 confirm 0 and GPR119 counter -6.
Cc1[nH]c2ccccc2c1SCCNC(=O)c1ccc(N2C(=O)CCC2=O)cc1 was read as FBW7 act 0, GPR151 ag 6.2*, MITF inh -2, TEAD-YAP inh 7, GPR151 confirm -1 and GPR119 counter 2.
For COc1ccc(C2CC(c3ccccc3)=NN2C(=O)CSc2cccc[n+]2[O-])cc1 (stereo unspecified) the results were FBW7 act 0, GPR151 ag 5.0*, MITF inh -1, TEAD-YAP inh 5, GPR151 confirm 0 and GPR119 counter 3.

Screens (PubChem)
